The nature of assay [1]: compounds binding Alexa647 anti-His antibody – biochemical, small-molecule microarray, 635 nm fluorescence, artefact control for SMM control protein annotation, primary screen (AID 1128).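 Note: score merges feature fluorescence with signal-to-noise for each printed compound spot.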 The conditions noted are these: higher = more signal.
Assay [2] concerns Human papillomavirus type 1a E7 protein (residues 1-88). Description: HPV1a E7 small-molecule binders, primary screen, biochemical, small-molecule microarray, residues 1-88, 635 nm (AID 1129). The settings on record: small-molecule microarray binding, fluorescence 635 nm; higher = more signal.
Assay [3] has as its target Focal adhesion kinase 1 (Homo sapiens) (UniProt Q05397). Briefly: PTK2 protein binding on printed compound slides – biochemical, small-molecule microarray, 635/667 nm fluorescence, BSA, DTT, primary screen (AID 1130).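 Note: composite of spot emission at 667 nm and signal to noise over triplicate slides.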 The settings on record: 635 nm fluorescence, higher = more signal.
For assay [4], the system named is Fibrinogen (Alexa647-labelled). Description: Alexa647-fibrinogen binding to printed small molecules – biochemical, small-molecule microarray, 635/667 nm fluorescence, artefact control for SMM control-protein annotation, profiling panel (AID 1131).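 Note: z-score merges 667 nm fluorescence with per-spot signal-to-noise over triplicate slides.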 The conditions noted are these: fibrinogen-A647 binding fluorescence, higher = more signal.
For assay [5], the target named is Follistatin (Homo sapiens) (UniProt P19883). Description: FST protein binding to printed compounds – biochemical, small-molecule microarray, 635/667 nm fluorescence, primary screen (AID 1132). The settings on record: 635 nm fluorescence, higher = more signal.
Assay [6] addresses Fibroblast growth factor 2 (Homo sapiens) (UniProt P09038). Briefly: basic fibroblast growth factor binding to printed compounds – biochemical, small-molecule microarray, 635/667 nm fluorescence, primary screen (AID 1133). The conditions noted are these: FGF2, fluorescence 635/667, higher = more signal.
Assay [7] is described as follows: JC-1 mitochondrial potential readout, lung cancer cells – cell-based, A549, JC-1 fluorescence, basal, 24 h, 100 nL, profiling panel (AID 1138).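 Note: A549 lung adenocarcinoma cells under basal conditions with no added stimulus; test concentration not given here.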 The conditions noted are these: higher = more signal.
The test system of a further assay is Lefty1. Description: Lefty1 protein binding to printed compounds – biochemical, small-molecule microarray, 635/667 nm fluorescence, primary screen (AID 1139). The conditions noted are these: fluorescence 635/667, higher = more signal.
The test system of assay [8] is wheat germ agglutinin (Triticum aestivum), Alexa647-labelled. Description: Alexa647-WGA lectin binding to printed small molecules – biochemical, small-molecule microarray, 635/667 nm fluorescence, artefact control for SMM control-protein annotation, profiling panel (AID 1140).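 Note: score merges 667 nm feature emission with signal to noise over triplicate slides.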 The settings on record: WGA-A647 binding, 635 nm fluorescence, higher = more signal.
The target of assay [9] is Luciferin 4-monooxygenase (Photinus pyralis) (UniProt P08659). Description: inhibition of purified Photinus pyralis luciferase – biochemical, luminescence, purified enzyme, 2006 set, primary screen (AID 1141).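 Note: cell-free assay with purified firefly luciferase at 100 ng per well in PBS; test concentration not given here.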 The settings on record: purified firefly luciferase, SteadyGlo luminescence, 30 min; higher = more signal, called active from +8 up or from −8 down.
Assay [10] deals with Wnt5a (protein binding on small-molecule microarray). Briefly: small molecules binding Wnt5a protein – biophysical, small-molecule microarray, 635/667 nm fluorescence, primary screen (AID 1142).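 Note: fluorescence read at 667 nm with signal to noise per printed feature.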 The conditions noted are these: 635 nm fluorescence, higher = more signal.
The nature of assay [11]: ATP-based viability of Huh7 replicon cells – cell-based, CellTiter-Glo luminescence, basal, 48 h, cytotoxicity control for HCV replication inhibitor project, primary screen (AID 1143).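 Note: Huh7 hepatoma cells carrying a hepatitis C replication reporter with no stimulus; test concentration not given here.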 The settings on record: higher = more signal, called active from +8 up or from −8 down. (In general: Replicon systems follow genome replication, usually without infectious particles.)
Assay [12] can be described thus: Pseudomonas biofilm growth suppression – PAO1 strain, BacTiter-Glo luminescence, LB-PBS, primary screen (AID 1144). The conditions noted are these: P. aeruginosa PAO1 biofilm, 12 h, higher = more signal.
Assay [13] in a line: basal CRE-LacZ reporter activity in PC12 – cell-based, unstimulated, primary screen (AID 1145). The settings on record: no forskolin, luminescence, 4.5 h, higher = more signal, called active from +8 up or from −8 down.
Assay [14] can be described thus: forskolin-driven CRE-LacZ activity in PC12 – cell-based, CRE-LacZ reporter, forskolin-stimulated, primary screen (AID 1146).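 Note: PC12 cells with 6xCRE LacZ reporter stimulated by forskolin 10 µM; beta-galactosidase reporter signal reflecting CREB driven transcription.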 The conditions noted are these: luminescence, 4.5 h, higher = more signal, called active from +8 up or from −8 down.
Assay [15] has as its target Streptavidin (Streptomyces avidinii) (UniProt P22629). Description: compounds binding control protein streptavidin – biophysical, small-molecule microarray, 635/667 nm fluorescence, artefact control for SMM compound annotation, primary screen (AID 1147).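 Note: signal reflects streptavidin binding to arrayed compounds as a control protein.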 The settings on record: higher = more signal.
Assay [16] is described as follows: probe aInhba binding on compound microarray – biochemical, small-molecule microarray, 635/667 nm fluorescence, primary screen (AID 1148).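 Note: score merges 667nm spot fluorescence with signal-to-noise for antibody binding to printed compounds.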 The conditions noted are these: higher = more signal.
For assay [17], the target named is Torsin-1A (Homo sapiens) (UniProt O14656). Description: TOR1A wild-type binding on microarray – cell lysate, small-molecule microarray, lysate, 635/667 nm, primary screen (AID 1149). The settings on record: COS7 hTOR1A-WT lysate, 635 nm fluorescence, higher = more signal.
Assay [18] shares this target. Description: torsin A mutant lysate binding on microarrays – cell lysate, small-molecule microarray, COS7 lysate, 635/667 nm fluorescence, primary screen (AID 1150).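 Note: score pools 667 nm emission and signal to noise measuring lysate protein binding.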 The conditions noted are these: COS7 hTOR1A mutant lysate, 635 nm fluorescence, higher = more signal.
Assay [19] relates to Sonic hedgehog protein (Shh). Description: Sonic hedgehog microarray binding compounds – biochemical, small-molecule microarray, 635/667 nm fluorescence, primary screen (AID 1151).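 Note: Shh protein binding to compounds spotted on small-molecule microarray slides; score combines spot fluorescence intensity with signal-to-noise across triplicate slides.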 The conditions noted are these: 635 nm fluorescence, higher = more signal.

“And” between values parts separate entries of the source, which are not always exact repeats. Equal values may be shown once. The source made the active and inactive calls. Unless noted, the rule behind the calls is not given here.

Fibroblast growth factor 2 (Homo sapiens), sequence (P09038 whole entry, looked up): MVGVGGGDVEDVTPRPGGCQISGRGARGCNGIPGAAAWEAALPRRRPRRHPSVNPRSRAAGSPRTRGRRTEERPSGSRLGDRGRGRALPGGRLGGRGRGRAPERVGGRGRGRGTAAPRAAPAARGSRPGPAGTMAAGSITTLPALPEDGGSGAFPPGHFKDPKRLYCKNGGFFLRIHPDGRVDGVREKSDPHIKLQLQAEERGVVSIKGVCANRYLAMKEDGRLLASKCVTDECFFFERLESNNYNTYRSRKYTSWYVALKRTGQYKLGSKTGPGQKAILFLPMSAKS
Torsin-1A (Homo sapiens), sequence (O14656 whole entry, looked up): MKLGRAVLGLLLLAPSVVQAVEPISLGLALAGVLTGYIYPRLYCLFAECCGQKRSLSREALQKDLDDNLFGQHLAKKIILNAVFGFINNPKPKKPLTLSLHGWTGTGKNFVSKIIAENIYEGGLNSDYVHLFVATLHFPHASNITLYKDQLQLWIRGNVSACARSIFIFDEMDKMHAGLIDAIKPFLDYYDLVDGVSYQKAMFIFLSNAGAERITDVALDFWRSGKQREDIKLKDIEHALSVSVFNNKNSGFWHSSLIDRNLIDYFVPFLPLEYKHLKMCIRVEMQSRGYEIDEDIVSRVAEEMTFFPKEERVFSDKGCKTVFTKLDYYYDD
Luciferin 4-monooxygenase (Photinus pyralis), sequence (P08659 whole entry, looked up): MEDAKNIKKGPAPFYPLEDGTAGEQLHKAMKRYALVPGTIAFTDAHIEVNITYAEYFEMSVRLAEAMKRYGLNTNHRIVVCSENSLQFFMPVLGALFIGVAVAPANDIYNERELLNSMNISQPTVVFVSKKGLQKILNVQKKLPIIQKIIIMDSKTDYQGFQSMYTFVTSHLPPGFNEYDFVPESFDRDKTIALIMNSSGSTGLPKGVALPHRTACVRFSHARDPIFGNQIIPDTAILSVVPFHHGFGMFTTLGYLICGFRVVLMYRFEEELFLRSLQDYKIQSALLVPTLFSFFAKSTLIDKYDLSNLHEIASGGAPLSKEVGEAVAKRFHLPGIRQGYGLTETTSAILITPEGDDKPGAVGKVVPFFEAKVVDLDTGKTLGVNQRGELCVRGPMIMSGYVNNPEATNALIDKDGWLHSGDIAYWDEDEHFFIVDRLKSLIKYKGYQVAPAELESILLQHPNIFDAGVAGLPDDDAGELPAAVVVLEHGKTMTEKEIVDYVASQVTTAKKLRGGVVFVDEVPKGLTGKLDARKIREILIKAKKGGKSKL
Follistatin (Homo sapiens), sequence (P19883 whole entry, looked up): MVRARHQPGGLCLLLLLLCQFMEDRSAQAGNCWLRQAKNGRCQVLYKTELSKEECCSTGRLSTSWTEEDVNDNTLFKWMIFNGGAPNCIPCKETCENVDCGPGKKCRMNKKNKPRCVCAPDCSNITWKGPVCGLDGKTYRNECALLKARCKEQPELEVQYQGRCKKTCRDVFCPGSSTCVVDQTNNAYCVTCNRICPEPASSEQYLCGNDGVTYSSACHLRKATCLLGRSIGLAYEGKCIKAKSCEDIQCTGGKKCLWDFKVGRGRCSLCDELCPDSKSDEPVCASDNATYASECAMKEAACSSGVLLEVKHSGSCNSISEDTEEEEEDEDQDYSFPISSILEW
Focal adhesion kinase 1 (Homo sapiens), sequence (Q05397 whole entry, looked up): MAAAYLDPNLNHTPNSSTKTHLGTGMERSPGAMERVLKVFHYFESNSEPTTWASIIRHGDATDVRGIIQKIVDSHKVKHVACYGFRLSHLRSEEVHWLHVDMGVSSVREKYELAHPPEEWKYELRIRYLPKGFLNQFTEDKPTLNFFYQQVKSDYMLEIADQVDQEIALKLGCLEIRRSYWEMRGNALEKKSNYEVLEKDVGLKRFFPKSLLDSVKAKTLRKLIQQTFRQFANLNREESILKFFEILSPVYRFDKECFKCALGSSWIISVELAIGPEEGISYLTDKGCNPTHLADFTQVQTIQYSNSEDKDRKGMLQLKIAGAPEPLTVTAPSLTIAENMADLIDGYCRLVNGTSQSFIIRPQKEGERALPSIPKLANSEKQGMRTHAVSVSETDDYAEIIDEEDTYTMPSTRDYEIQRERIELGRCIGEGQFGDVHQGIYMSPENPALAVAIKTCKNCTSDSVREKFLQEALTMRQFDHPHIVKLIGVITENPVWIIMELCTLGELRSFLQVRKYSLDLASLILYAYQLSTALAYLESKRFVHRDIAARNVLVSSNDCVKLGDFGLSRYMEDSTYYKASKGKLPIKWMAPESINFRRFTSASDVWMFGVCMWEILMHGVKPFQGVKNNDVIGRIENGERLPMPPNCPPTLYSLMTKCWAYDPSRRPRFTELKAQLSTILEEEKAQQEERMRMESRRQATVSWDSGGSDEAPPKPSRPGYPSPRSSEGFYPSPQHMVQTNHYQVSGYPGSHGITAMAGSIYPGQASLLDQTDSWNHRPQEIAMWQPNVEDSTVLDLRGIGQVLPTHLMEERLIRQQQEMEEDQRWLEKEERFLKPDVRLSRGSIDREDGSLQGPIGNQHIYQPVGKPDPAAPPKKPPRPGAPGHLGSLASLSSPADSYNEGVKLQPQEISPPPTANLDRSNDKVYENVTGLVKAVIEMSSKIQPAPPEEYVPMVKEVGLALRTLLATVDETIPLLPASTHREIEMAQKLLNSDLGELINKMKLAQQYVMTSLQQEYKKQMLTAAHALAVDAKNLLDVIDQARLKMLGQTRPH
Streptavidin (Streptomyces avidinii), sequence (P22629 whole entry, looked up): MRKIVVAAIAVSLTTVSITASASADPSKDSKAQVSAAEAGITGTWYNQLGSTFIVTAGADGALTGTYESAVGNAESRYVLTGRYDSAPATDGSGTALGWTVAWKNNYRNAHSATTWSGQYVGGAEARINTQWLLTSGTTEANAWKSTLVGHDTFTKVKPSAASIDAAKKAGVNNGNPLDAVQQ

As for `COC(=O)C1=C(C)N(Cc2ccccc2)[C@]23O[C@](C(=O)OC)(C(=O)N2[C@@H]1c1ccccc1)[C@H]1C(=O)N(C)C(=O)[C@H]13`, the composite z-score in [1] was 0.561 and 1.01; in assay [2], 1.12 and 0.878; in [3] it was -0.178 and -0.0654; in [4] it was 0.938 and 0.0407; in [5] it was 0.368 and 0.409; in assay [6] it was 0.219 and 0.4. The composite z-score in the assay on Lefty1 is 0.817 and 1.17; in [8] it was 0.638 and 0.366; in [10], 0.0757 and 0.142; in assay [15], 0.412 and 0.0225; in assay [16], -0.278 and -0.179; with Torsin-1A (Homo sapiens) [17], 0.314 and 0.263. Further, the composite z-score is 0.691 and 0.524 with Torsin-1A (Homo sapiens) [18]; 0.548 and 0.736 in assay [19]. Also, the z-score was -0.993 and 1.4 in assay [7]; -0.576 (inactive) and -1.35 (inactive) in assay [9]; -1.01 (inactive) and -1.34 (inactive) in [11]; 0.225 (inactive) in assay [12]; 3.17 (inactive) and 0.019 (inactive) in [13]; -0.735 (inactive) and -1.7 (inactive) in assay [14].
Turning to `Cc1cc2c(nc1C)CCCN2CC(C)ON=C[C@@H](C)[C@H](OCc1ccccc1)C(C)C` (stereo not given in full), the composite z-score was -0.265 in assay [1]; -1.26 in [2]; 0.252 in assay [3]; -0.709 in [4]; 0.141 in [5]; -0.0657 in [6]. The composite z-score with Lefty1 is 0.254; in [8], -0.911; in [10] it was -0.0264; in assay [15], -0.254; in assay [16], -0.016; with Torsin-1A (Homo sapiens) [17] it was -0.209. For the same compound, the composite z-score with Torsin-1A (Homo sapiens) [18] was 0.22; in [19], 0.513. Besides, the z-score in [7] is -0.7; in [9], 0.765 (inactive); in assay [11], 0.615 (inactive); in [12] it was 0.461 (inactive); in [13], 0.248 (inactive); in [14], 0.317 (inactive).
For `Cc1ccc(S(=O)(=O)N[C@@H]2COC(=O)CC=C[C@@H](C)[C@@H]3C=C[C@H](O)[C@@H](COC(=O)CC=C[C@H]2C)O3)cc1`, the composite z-score in [1] was -0.226 and -0.118; in assay [2] it was -0.617 and -0.0999; in assay [3], -0.466 and -0.318; in assay [4], -0.656 and 0.267; in assay [5], 1.34 and 0.443; in assay [6] it was 1.01 and 0.578. In addition, the composite z-score in the assay with Lefty1 is 1.26 and 0.632; in [8], -0.113 and -0.0881; in assay [10], -0.0379 and -0.0821; in [15], -0.298 and 0.657; in assay [16], -0.111 and -0.157; in the assay with Torsin-1A (Homo sapiens) [17], 0.815 and 0.176. In addition, the composite z-score with Torsin-1A (Homo sapiens) [18] is 0.665 and 0.263; in [19], 1.43 and 0.631. The z-score is 1.78 and -1.7 in [7]; -0.92 (inactive) and 1.02 (inactive) in [9]; -0.0259 (inactive) and -3.11 (inactive) in [11]; -0.356 (inactive) and -2.59 (inactive) in assay [12]; -0.384 (inactive) and -0.478 (inactive) in assay [13]; -0.419 (inactive) and -0.201 (inactive) in assay [14].
For `CCCCN1CC=CC23O[C@@H]4C=CCCOC(=O)C4[C@H]2C(=O)N(C(C)CO)[C@@H]3C1=O` (stereo not given in full), the composite z-score in [1] is 2.27 and -0.329; in [2], -0.461 and -0.54; in assay [3] it was -0.293 and -0.0655; in [4], -1.04 and -0.749; in assay [5], -0.546 and 0.101; in assay [6], -0.579 and -0.63. The composite z-score with Lefty1 was -0.222 and 0.172; in assay [8] it was -0.558 and -0.281; in assay [10], -0.296 and 0.339; in [15] it was -1.23 and -0.178; in [16], -0.143 and 0.201; with Torsin-1A (Homo sapiens) [17], 0.234 and -0.131. The composite z-score with Torsin-1A (Homo sapiens) [18] is 0.234 and 0.148; in [19], 0.173 and 0.798. Further, the z-score was -0.224 and -0.725 in assay [7]; -0.0385 (inactive) and -0.213 (inactive) in assay [9]; 0.161 (inactive) and -0.214 (inactive) in [11]; 0.781 (inactive) and 1.82 (inactive) in assay [12]; -0.216 (inactive) and -0.204 (inactive) in assay [13]; 0.405 (inactive) and -0.764 (inactive) in [14].

The values are drawn from PubChem BioAssay.
